Laboratory results as given in PubChem BioAssay AID540277 (National Center for Advancing Translational Sciences (NCATS), 2011).
Among all 320,000 compounds or so, about 55 (0.02%) were called active. About 3% were inconclusive and are not listed. What follows is part of a selection rich in actives, with near analogues and random picks from the rest. Values without a mark were called inactive. Cut-off read from the data, not from the text of the source: active = potentiation above about 80%; inconclusive = between about 30% and that limit; inactive = weaker than that.

The compounds below were run against Transient receptor potential cation channel subfamily V member 1 (Homo sapiens) (UniProt Q8NER1) (assay: HTS Assay for Compounds that Act as Potentiators of the Vanilloid Receptor 1). Details: TRPV1-expressing cells, Fluo-8 calcium influx, capsaicin EC20 potentiation; at 8.33 µM; hits give high values.
Chain of Transient receptor potential cation channel subfamily V member 1 (Homo sapiens) (Q8NER1 whole entry, looked up): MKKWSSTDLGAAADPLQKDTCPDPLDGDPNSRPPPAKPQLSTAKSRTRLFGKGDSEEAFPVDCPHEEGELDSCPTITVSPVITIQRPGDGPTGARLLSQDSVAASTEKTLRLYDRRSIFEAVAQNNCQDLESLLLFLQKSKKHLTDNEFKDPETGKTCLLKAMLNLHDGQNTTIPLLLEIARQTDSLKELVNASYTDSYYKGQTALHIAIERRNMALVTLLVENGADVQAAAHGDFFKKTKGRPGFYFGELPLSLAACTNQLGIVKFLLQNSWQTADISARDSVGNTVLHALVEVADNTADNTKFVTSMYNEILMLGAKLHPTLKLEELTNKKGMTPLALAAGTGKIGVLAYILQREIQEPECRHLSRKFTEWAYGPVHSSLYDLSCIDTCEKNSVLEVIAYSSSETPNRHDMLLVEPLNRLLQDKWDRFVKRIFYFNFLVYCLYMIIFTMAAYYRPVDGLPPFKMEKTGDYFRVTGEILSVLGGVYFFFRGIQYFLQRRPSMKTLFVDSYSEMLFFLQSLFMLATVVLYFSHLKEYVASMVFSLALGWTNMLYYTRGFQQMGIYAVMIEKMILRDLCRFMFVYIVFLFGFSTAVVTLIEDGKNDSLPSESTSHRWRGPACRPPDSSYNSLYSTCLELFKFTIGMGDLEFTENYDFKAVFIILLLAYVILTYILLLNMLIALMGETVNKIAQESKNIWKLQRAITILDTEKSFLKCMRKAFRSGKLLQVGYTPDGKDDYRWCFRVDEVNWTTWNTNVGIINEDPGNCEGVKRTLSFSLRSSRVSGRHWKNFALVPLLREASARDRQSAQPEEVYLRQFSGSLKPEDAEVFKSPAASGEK
From the text: The transient receptor potential ion channel, family V, number 1, (TRPV1) is one of the most important molecular transducers of painful stimuli and a potential target for analgesic drug development. Although recent clinical trials with orthosteric antagonists have not produced a successful drug because of a hyperthermia side effect and their tendency to block thermal noxious pain, this ion channel is undeniably well placed in the pain pathway, and the idea of blocking pain signals before they enter the CNS is an excellent concept and of proven efficacy when TRPV1 agonists are used. We propose a new approach involving allosteric modulation to impose an activity-dependent constraint within the context of inflammation and tissue damage that would alter the responsiveness of the channel in a way that an orthosteric vanilloid antagonist cannot achieve. We believe that the allosteric modulator approach has not been explored for this target. The main goal of this proposal is to identify additional, new, potent allosteric modulators of TRPV1 that can be used to investigate TRPV1 function. Our recent report provides evidence of proof of concept, but the compounds are just at the edge of utility in terms of potency. […] The question of whether they can be used as analgesic agents is complex, but if suitable compounds are identified then testing for analgesic properties will be conducted. NIH Chemical Genomics Center [NCGC] NIH Molecular Libraries Probe Centers Network [MLPCN] MLPCN Grant: MH089480-1A1 Assay Submitter (PI): Michael Iadarola, National Institute of Dental and Cranofacial Research
Upon TRPV1 activation in TRPV1 cells, the channel opens and extracellular cations flow through the channel into the cytosol. A calcium binding dye (Fluo-8) becomes fluorescent when bound to calcium. This dye is pre-loaded into cells and is used as a marker for calcium influx. The amount of accumulated calcium is precisely quantified using the FDSS kinetic reader and the calcium dye. For the HTS assay, freshly prepared cells are plated at a density of 2000/well in 3 ul medium in 1536-well plates and cultured overnight at 35.5C. Cells will be loaded with 1 ul of the homogeneous calcium dye (ABD Bioquest) at room temperature for 40 to 90 minutes. Plates will be loaded into the FDSS kinetic reader and a 1 sec / cycle for 10 second baseline signal will be measured. Compound library will then be added with a pintool at 23 nl and measured kinetically for 3 minutes. This portion of the read is considered the agonist portion of the screen. Following the 3 minutes of incubation, an on board pipettor will deliver 1 ul of capsaicin for a final concentration equal to the EC20. Signal will be measured kinetically for an additional 2 minutes. This portion of the read is considered the allosteric enhancer portion of the screen. The FDSS reader has a standard filter set capable of measuring calcium bound Fluo-8 (ex=480 and em=520 nm).
Note: 0% is about no effect.

| SMILES | potentiation |
| --- | --- |
| Cc1noc(C)c1C(=O)NCC1COc2ccccc2O1 (stereo unspecified) | -2.08% |
| COc1ccccc1C(=O)Nc1ccc(C)c(S(=O)(=O)N2CCCCC2)c1 | -33.7% |
| COc1ccc(C(=O)OCC(=O)c2cc(C)n(CC3CCCO3)c2C)cc1[N+](=O)[O-] (stereo unspecified) | 9.08% |
| Cc1cccc(NS(=O)(=O)c2cccc(C(=O)NNC(=O)c3ccccc3O)c2)c1 | -12.6% |
| O=C(OCC(=O)N1CCOCC1)c1ccc2ccccc2c1 | 17.8% |
| COc1ccccc1/C=C/C(=O)OCC(=O)NC1CCCCCC1 | -11.2% |
| O=S(=O)(NCCc1ccccn1)c1cc(Cl)cc(Cl)c1O | 2.4% |
| CC(C)C(C)NC(=O)COc1ncnc2ccccc12 (stereo unspecified) | 5.13% |
| O=C(Nc1ccccc1N1CCOCC1)c1ccncc1 | 17.2% |
| CCCCn1c(SCC(=O)N2CCCC2=O)nc2cc(S(N)(=O)=O)ccc21 | -9.34% |
| O=C(COC(=O)c1ccccc1)c1ccc2c(c1)OCCO2 | 3.76% |
| CCC(C(=O)N1CCN(S(=O)(=O)c2sc(C(=O)O)c(C)c2C(=O)O)CC1)c1ccccc1 (stereo unspecified) | -6.07% |
| O=C(Nc1ccc2c(c1)OCO2)C1CC1(Cl)Cl (stereo unspecified) | -2.21% |
| O=C(O[C@@H]1[C@H](Cc2ccccc2)NS(=O)(=O)[C@H]2C[C@@H]3C=C[C@]12O3)c1ccccc1Br | 3.92% |
| O=C(COC(=O)CNC(=O)C1CCCCC1)Nc1cccc(F)c1 | -7.91% |
| CCOC(=O)C1=C(COC(=O)[C@H](C)NS(=O)(=O)c2ccccc2F)NC(=O)NC1C (stereo partly specified) | -3.56% |
| CCOCc1c(C(=O)N2CCN(Cc3ccc(Br)s3)CC2)oc2ccccc12 | -19.8% |
| COc1ccccc1C(=O)NCC(=O)OCC(=O)Nc1nnc(-c2ccccc2)o1 | 8.76% |
| O=C(CN1C(=O)NC2(CCCCC2)C1=O)N1CCN(C(=O)c2cccs2)CC1 | 25.7% |
| COc1ccccc1CNC(=O)COC(=O)c1sc(C)nc1C | 1.52% |
| O=C(CSc1nc2[nH]c(=O)[nH]c(=O)c2s1)Nc1cccc(F)c1 | 19.7% |
| COc1ccccc1N1CCN(CC(=O)Nc2ccnn2C2CCCC2)CC1 | 4.7% |
| CC1CCCN(C(=O)c2cc(-c3ccco3)nc3ccccc23)C1 (stereo unspecified) | 27.4% |

| SMILES | potentiation |
| --- | --- |
| CN(C)CCN=c1cc(-c2ccccc2)oc2ccc(Cl)cc12 | -6.88% |
| O=C(O)CSc1ccc(S(=O)(=O)N2CCCC2)cn1 | 5.08% |
| CN(c1ccccc1)S(=O)(=O)c1cccc(NC(=O)Cc2ccc(Cl)cc2)c1 | -2.65% |
| O=S(=O)(c1cccs1)N1CCN(CCOc2ccccc2)CC1 | -11.9% |
| CC(C)N(Cc1nnc(-c2ccccc2Br)o1)C(=O)c1cc(Cl)nc2ccccc12 | -18.4% |
| CC(=O)c1sc(NC(=O)CCN2C(=O)C3CC=CCC3C2=O)nc1-c1ccccc1 (stereo unspecified) | -6.85% |
| Oc1ccc(Cl)cc1C1C=C(c2ccc3c(c2)OCO3)NC(c2ccc(F)c(Br)c2)N1 (stereo unspecified) | 3.03% |
| COc1ccc(C(C[N+](=O)[O-])n2nc(C)cc2C)cc1 (stereo unspecified) | 0.93% |
| COc1ccccc1C(=O)NCCC(=O)NC1=NCCS1 | 16.5% |
| CSCCC(NC(=O)c1ccccc1)C(=O)N1CCN(Cc2ccc(Cl)cc2)CC1 (stereo unspecified) | 10.6% |
| CN1CCN(C2=NCCO2)CC1 | -4.44% |
| CCCn1c(N)c(N(CCOC)C(=O)C2CCCC2)c(=O)[nH]c1=O | 1.87% |
| CCOc1ncccc1C(=O)OCC(=O)Nc1cccc(S(=O)(=O)N2CCCCCC2)c1 | -26.2% |
| Cc1ccc(/C=C/C(=O)OCC(=O)Nc2cccnc2Cl)cc1 | -11.8% |
| Cc1ccc(-c2ccc(/C=C(\C#N)C(N)=S)o2)c([N+](=O)[O-])c1 | -9.36% |
| CC(C)c1ccc(/C=C/C(=O)NCCCN2CCOCC2)cc1 | -19.8% |
| Cc1ccc(OCC(=O)N2CCN(S(=O)(=O)c3ccc(Cl)s3)CC2)cc1C | -16.7% |
| CC(C)Nc1ncnc2c1nnn2Cc1ccccc1 | -2.19% |
| Cc1ccc(-n2nc(C)c(C(=O)O)c2-n2cccc2)cc1 | 21.9% |
| COc1ccc(S(=O)(=O)N2CCOCC2)cc1NC(=O)c1ccc(OCC(C)C)c(OC)c1 | -5.7% |
| CC1CC(=O)Nc2ccccc2N1C(=O)COc1ccc2cc(Br)ccc2c1 (stereo unspecified) | -0.32% |
| NC(=O)C1CCN(C(=O)c2ccc(F)c(S(=O)(=O)N3CCOCC3)c2)CC1 | -7.69% |
| CCN(CC(=O)Nc1c(F)cccc1F)C(=O)c1ccc(-c2ccc(C(C)=O)cc2)o1 | -3.51% |
